RGS4 inh – inhibitors of human regulator of G protein signaling 4; P49798; Transcreener GDP fluorescence polarization, RGS4-accelerated GTP hydrolysis; Potency, µM (doses to about 114 µM), without a hit: at the highest dose activity change, negative = inhibition, actives largely listed as inhibitors; hit rate 0.039% among 390,000; AID 504845; also: % is scaled to controls: 0 for no effect and ±100 for the full control effect; nearly all actives have a fitted effect of over 75% in size
Target sequence (P49798 whole entry, looked up): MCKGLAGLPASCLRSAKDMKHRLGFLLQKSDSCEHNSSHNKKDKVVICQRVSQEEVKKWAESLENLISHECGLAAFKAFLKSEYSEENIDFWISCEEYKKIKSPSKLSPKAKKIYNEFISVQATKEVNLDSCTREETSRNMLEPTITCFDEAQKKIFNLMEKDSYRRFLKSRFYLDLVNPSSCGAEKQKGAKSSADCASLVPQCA
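MLSMR compounds (23 nl, pin-transferred) preincubated 10 min at room temperature with a 500nM (2x) first reagent, then RGS4 at 900nM (2x) plus Transcreener GDP mix added; fluorescence polarization (620/688 nm) read before and after 90 min at 30 °C.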
PTHR1 ag – agonists of human PTHR1 parathyroid hormone receptor | Q03431 | HEK293 GP2 PTHR1 cells, GloSensor cAMP luminescence, 1 h | Potency, µM (top dose mostly 115 µM), for the others: top-dose activation, actives largely listed as activators | hit rate 0.075% among 410,000 | AID 743266; also: nearly all actives have a fitted effect of over 55% in size
Target sequence (Q03431 whole entry, looked up): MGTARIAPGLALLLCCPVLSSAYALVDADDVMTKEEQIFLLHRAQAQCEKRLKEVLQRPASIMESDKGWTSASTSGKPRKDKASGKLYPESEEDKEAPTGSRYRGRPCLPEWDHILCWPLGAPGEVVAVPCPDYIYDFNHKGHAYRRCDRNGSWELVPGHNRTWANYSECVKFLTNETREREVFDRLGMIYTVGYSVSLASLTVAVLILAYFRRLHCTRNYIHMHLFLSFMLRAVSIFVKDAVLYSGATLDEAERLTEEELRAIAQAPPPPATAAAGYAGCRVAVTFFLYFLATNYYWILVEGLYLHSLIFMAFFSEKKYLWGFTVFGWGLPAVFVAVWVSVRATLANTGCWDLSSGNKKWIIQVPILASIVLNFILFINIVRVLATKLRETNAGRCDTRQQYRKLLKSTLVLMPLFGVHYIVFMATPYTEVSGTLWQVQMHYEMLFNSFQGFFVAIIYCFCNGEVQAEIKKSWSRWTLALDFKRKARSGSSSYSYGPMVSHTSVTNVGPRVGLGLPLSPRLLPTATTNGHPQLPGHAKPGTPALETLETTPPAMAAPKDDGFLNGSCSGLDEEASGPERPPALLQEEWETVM
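HEK-293-derived GP2 cells expressing PTHR1 and a GloSensor cAMP reporter, 3,000/well, plated overnight, given luciferin plus IBMX (each 0.5 mM as added) for 1 h at 37 °C, then compound for 1 h at 37 °C. Luminescence was read after 15 min at room temperature.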
GLP1R ag – agonists of human GLP-1 receptor. P43220. HEK293 GLP-1R CRE-luciferase, luminescence, 4-6 h; cells express a hypersensitive GLP-1R form. Potency, µM (top dose mostly 45.6 µM), inactives show at the highest dose activation, usual class: activators. hit rate 0.007% among 380,000. AID 624172; also: % of control where 0% means no effect
GLP1R inv ag – GLP-1 receptor (human) inverse agonism. P43220. HEK293 GLP-1R CRE-luciferase, luminescence, 24 h; GLP-1R form is constitutively active. Potency, µM (top dose mostly 38.3 µM), for inactives: at the top dose activity change, negative = inhibition, usual class: inhibitors. hit rate 1.6% among 410,000. AID 624417; also: % is scaled to controls: 0 for no effect and ±100 for the full control effect; nearly all actives have a fitted effect of over 55% in size
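Constitutively active GLP-1R drives a cAMP-responsive luciferase in stably transfected HEK293 cells; test compounds are added after overnight (12 h) attachment and left 24 hr, and signal loss in luminescence marks inhibition.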
KAT2A inh – blocks human GCN5L2 histone acetyltransferase; GCN5L2 HAT assay, ThioGlo1 CoA-SH fluorescence; Potency, µM (titrated, usually from 58.9 µM), for the others: at the highest dose activity change, negative = inhibition, most hits filed as inhibitors; hit rate 0.21% among 390,000; AID 504327; also: % is scaled to controls: 0 for no effect and ±100 for the full control effect
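GCN5L2 (20nM final) in 50mM HEPES, 0.1mM EDTA pH 7.5, 0.01% Tween-20 was preincubated 15 min at room temperature with compound, then given ThioGlo1 (50uM), H3(1-25) peptide (75uM) and acetyl-CoA (70uM); CoA-thiol fluorescence (Ex340/Em540) was read at 0 and 20 min.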
HEK293 tox – cytotoxicity counter-screen for GLP-1 receptor inverse agonists. HEK293 cAMP-luciferase reporter cells, luminescence, 24 h. Potency, µM (titrated, usually from 38.3 µM), without a hit: top-dose activity change, negative = inhibition, hits mostly inhibitors. hit rate 0.13% among 410,000. AID 624418;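 also: loss of luciferase light is scored as toxicity; % is scaled to controls: 0 for no effect and ±100 for the full control effect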
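Quantitative HTS format, 1536 wells, 200 cells/uL seeded. Compounds: 23 nL, 24 h, 37 °C. Detection: luciferase reagent, luminescence at 12 min RT; decreased signal taken as cytotoxic.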
* hit, by the source's call; i = inactive; u = inconclusive; x = no result given; ! = not confirmed by another sample; [ ] = dose if it differs, or a comment. Hits are enriched below; roughly 1.8% of the tested compounds scored in any of these assays. Calls follow the shape of the dose curve; as a rule, active = well fitted curve in the direction sought with a large enough effect; inconclusive = small, poorly fitted or top-dose-only effect, or another doubt; inactive = no such curve, though single readings can be large; an effect the other way counts as inactive or inconclusive. Potency is read from the fitted curve at half-maximal effect.

SMILES | RGS4 inh | PTHR1 ag | GLP1R ag | GLP1R inv ag | KAT2A inh | HEK293 tox
COc1ccc(NC(=O)/C=C\C(=O)N(c2ccc(C(C)C)cc2)C(C(=O)NCc2ccco2)c2ccc(C)cc2)cc1 (stereo not given) | -31.3% | -9.9% | x | 10µM* | -12.3% | -19.3%
CCCCCCc1ccc(N2C[C@H](CCCCC)[C@@H](CC(=O)NCc3ccccc3)C2=O)cc1 | -2.2% | -36.5% | -4.2% | 4.47µM* | -17.2% | 5.9%
CC[C@H](C)[C@H](NC(=O)[C@@H](NC(=O)[C@@H](CC(=O)NO)Cc1ccccc1)[C@@H](C)CC)C(=O)O | x | x | x | x | 14.5% | x
Nc1c(C(=O)Nc2ccc(F)c(F)c2)sc2nc(-c3ccncc3)ccc12 | -13.5% | -10.9% | 1.9% | 7.1% | -0.1% | -16.3%
O=c1[nH]c(NCc2ccccc2)nc2c1CCCC2 | -50.4% | i | -1.1% | 0.6% | -2.9% | -1.6%
O=C(Cc1ccc(F)cc1)Nc1nnc2n1CCS2 | -3.1% | i | -6.5% | -6.3% | 1.8% | -3.3%
C=CCc1cccc(/C=N/NC(=O)CNc2ccccc2)c1O | 2.4% | -15.1%[57.5 µM] | -11.3% | 3.55µM* | x | u
CC[C@H](C)[C@H](NC(=O)[C@H](Cc1ccccc1)NC(=O)[C@H](CC(C)C)NC(=O)[C@H](CCSC)NC(=O)[C@H](CCC(=O)O)NC(=O)[C@H](CCC(=O)O)NC(=O)[C@H](CC(=O)O)NC(=O)[C@H](CO)NC(=O)[C@@H]1CCCN1C(=O)[C@H](CCCCN)NC(=O)[C@@H](N)[C@@H](C)O)C(=O)N[C@@H](Cc1ccc(O)cc1)C(=O)NCC(=O)N[C@@H](Cc1cnc[nH]1)C(=O)N[C@@H](Cc1ccc(O)cc1)C(=O)N[C@@H](CCCCN)C(=O)N[C@@H](CCC(N)=O)C(=O)N[C@@H](C)C(=O)N[C@H](C(=O)N[C@H](C(=O)NCC(=O)N[C@@H](CC(=O)O)C(=O)N[C@H](C(=O)N[C@@H](CC(N)=O)C(=O)N[C@H](C(=O)N[C@@H](CCC(=O)O)C(=O)N[C@@H](CCCNC(=N)N)C(=O)N1CCC[C@H]1C(=O)NCC(=O)N[C@@H](CCSC)C(=O)N[C@@H](CC(C)C)C(=O)N[C@@H](CC(=O)O)C(=O)N[C@@H](Cc1ccccc1)C(=O)N[C@H](C(=O)O)[C@@H](C)O)[C@@H](C)O)[C@@H](C)CC)C(C)C)[C@@H](C)O | x | x | x | x | 8.1% | x
CN(C)S(=O)(=O)c1cccc(NC(=S)NC23CC4CC(CC(C4)C2)C3)c1 | 3.3% | -25.2% | 18.9% | 7.94µM* | -1.3% | -30.4%
CCn1cc(CN2CCCC(C(=O)Nc3cccc(-c4cc5ccccc5[nH]4)c3)C2)c(C)n1 (stereo not given) | 37.7% | 19.1% | 1.2% | 11.2µM* | 1.4% | u
COc1ccccc1-c1cc(C(F)(F)F)nc(S(=O)(=O)CCCC(=O)Nc2ccccc2F)n1 | -13.2% | -2.8% | x | 6.3% | -3.5% | -22.7%
CCc1ccc(S(=O)(=O)c2nnn3c2nc(NCc2cccs2)c2sccc23)cc1 | 8.8% | i | x | 60.2% | -9.0% | 20.2%
S=C(NCC1CCCO1)NC1CCCCC1 (stereo not given) | -21.5% | -11.6% | 2.9% | -0.9% | -6.0% | -9.5%
CN(C)c1ccc(C(C[N+](=O)[O-])c2c(N)n(C)c(=O)n(C)c2=O)c(F)c1C#N (stereo not given) | -21.2% | -41.7% | -12.0% | u | -1.8% | u
CCOC(=O)c1c(NC(=O)CSc2nnc(-c3c[nH]c4ccccc34)n2CCOC)sc2c1CCCC2 | -22.2% | i | -1.0% | 11.2µM* | -6.6% | -12.9%
Cc1ccc2nc(-c3cc(-c4ccccc4)no3)cn2c1 | -9.1% | -28.7% | 4.8% | 3.98µM* | -0.3% | 8.7%
CC(C)C(C(=O)NCC1CCCO1)N(C(=O)CNS(=O)(=O)c1ccc(F)cc1)C1CCCCC1 (stereo not given) | -5.1% | -8.1% | 7.2% | 1.7% | -6.7% | -10.5%
Cc1ccc(C(C)C)c(OCCNC(=O)c2cncc(Br)c2)c1 | -2.2% | -45.8%[57.5 µM] | -2.5% | 10µM* | -7.7% | 25.8%
C[N+]1(C)CCN(C[C@@](O)(c2ccccc2)C2CCCCC2)CC1 | x | x | 4.7% | x | x | x
CC1=CCC(C(=O)N/N=C/c2cccs2)C(c2ccc(F)cc2)C1 (stereo not given) | -1.1% | -2.6%[57.5 µM] | 0.3% | 10µM* | u | -14.1%
COc1ccc(S(=O)(=O)N(CC(=O)N2CCN(c3ccccc3OC)CC2)c2ccccc2)cc1 | -42.3% | -13.7%[57.5 µM] | -3.3% | 10µM* | -4.7% | -9.6%
O=C(OCc1ccccc1)N(CCCCN(CCCNCc1ccccc1)C(=O)OCc1ccccc1)CCCNCc1ccccc1 | -44.1% | -35.5% | -5.4% | 2.82µM* | x | u
Cc1ccn2c(Nc3ccccc3C)c(-c3ccc(N4CCOCC4)cc3)nc2c1 | 35.0% | -1.5% | x | 12.6µM* | u | -10.2%
CC[C@@]1(c2ccccc2)NC(=O)NC1=O | x | x | x | x | 40.8% | x
O=C1c2ccccc2C(=O)c2c(O)c(O)cc(O)c21 | -9.2% | -2.5% | -4.5% | 0.7% | 7.94µM*! | -16.2%
SMILES | RGS4 inh | PTHR1 ag | GLP1R ag | GLP1R inv ag | KAT2A inh | HEK293 tox
CCNc1nc(-c2sc(NC(=O)C(C)(C)C)nc2C)c(-n2cc(-c3ccccc3)nn2)s1 | x | -52.4% | -32.9% | 10µM* | x | u
O=C1c2ccsc2SCCN1Cc1ccc(Cl)cc1Cl | -31.1% | -56.1%[57.5 µM] | -2.9% | u | 1.9% | -5.8%
COc1ccc(CN2CCN(c3nc4ccccc4s3)CC2)cc1 | 8.4% | -23.7% | 6.0% | 4.8% | -2.2% | 3.6%
O=C1c2ccccc2/C(=C\c2ccc3[nH]ccc3c2)N1c1ccccc1 | 9.8% | -12.3% | -2.0% | 1.1% | -7.2% | -3.6%
O=C(Nc1ccc2c(c1)OCO2)c1cc(C2CCCCN2C(=O)CCCc2ccccc2)on1 (stereo not given) | x | -36.7% | 13.1% | 8.91µM* | x | -20.3%
Cc1ccc(S(=O)(=O)c2nnn3c2nc(NC(C)c2ccccc2)c2sccc23)cc1 (stereo not given) | 5.8% | -58.5% | x | 29.3% | -2.1% | -7.3%
COc1ccc(N)c2c1C(=O)c1ccccc1C2=O | -0.5% | -4.2% | 0.1% | 29.0% | -7.3% | 6.0%[1.53 µM]
Cc1cc2ncn(-c3ncnc4sc(C)c(C)c34)c2cc1C | 19.1% | -2.7%[57.5 µM] | 5.4% | 7.08µM* | -3.6% | -1.6%
O=C(NC(c1ccc(Cl)cc1)c1ccsc1)C1CCN(Cc2ccc(Oc3ccccc3)cc2)CC1 (stereo not given) | x | -6.6% | 1.7% | 10µM* | x | -23.7%
O[C@H]1C[C@H](c2ccccc2)N(CC2CCCCC2)C[C@@H]1n1cc(C2CC2)nn1 | x | -24.7% | -2.2% | 10µM* | x | u
N/C(Cc1ccc(Cl)cc1)=N\OC(=O)c1ccc2ccccc2c1 | 4.4% | -12.5%[57.5 µM] | u | 7.94µM* | -2.7% | u
O=c1oc2cc(OCc3c(F)cccc3Cl)ccc2cc1-c1ccccn1 | -11.5% | -31.0%[57.5 µM] | -10.1% | 6.9% | -3.9% | -6.0%
CCCCOC(=O)/C(=C/C=C/c1ccccc1)NC(=O)c1ccccc1 | -11.4% | -29.0% | 15.7% | -8.0%[7.66 µM] | -8.1% | -0.9%[7.66 µM]
CC1(C)Cc2cccc(C(=O)Nc3ccc(Cl)cc3)c2O1 | -2.9% | -10.2% | 2.2% | 11.2µM* | -6.8% | -2.9%
Cc1ccc(-c2noc(C3CCCN(C(=O)c4ccc(Cl)cc4)C3)n2)o1 (stereo not given) | -11.4% | -27.4% | 12.5% | u | -4.8% | -5.6%
CC1(C(=O)NS(=O)(=O)c2ccc(Cl)cc2)CCN1C(=O)C1CC1 (stereo not given) | x | -15.6% | -0.3% | -6.0% | x | -1.3%
Cc1[nH]c2ccc(C(=O)NCCCN3CCCCC3)cc2c1C | -7.1% | 17.8µM*! | -4.5% | 21.6% | 2.3% | 3.3%
